Experimental findings from PubChem BioAssay are described below.

Test [1] concerns the target Albumin (Bos taurus) (UniProt P02769). The test is described as follows: compounds binding labelled BSA control protein – biochemical, small-molecule microarray, Alexa647 label, 635/667 nm fluorescence, artefact control for SMM control protein annotation, profiling panel (AID 1118).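 Further: score merges 667 nm emission intensity and signal-to-noise per printed compound spot.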 The note with it: BSA-A647 binding, fluorescence 635 nm, higher = more signal.
Test [2] is described as follows: probe aXIP binding to arrayed compounds – biochemical, NeuroSMM set, 635/667 nm fluorescence, primary screen (AID 1119).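 Further: probe is the protein aXip251-270 applied at 1 µg/mL to compound-printed slides; binding of probe to printed compounds measured as 667 nm fluorescence plus signal to noise.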 The conditions noted are these: small-molecule microarray, higher = more signal, called active from +8 up or from −8 down.
A short description of test [3]: probe aNOTCH3 binding on compound microarray – biochemical, small-molecule microarray, 635/667 nm fluorescence, primary screen (AID 1120).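 Further: probe is a biotin-tagged antibody raised against NOTCH3 rather than NOTCH3 protein; score merges spot fluorescence near 667 nm with spot signal to noise.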 The conditions noted are these: higher = more signal.
A short description of test [4]: probe aNOTCH2 binding on compound microarray – biochemical, small-molecule microarray, 635/667 nm fluorescence, primary screen (AID 1121).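 Further: score merges feature fluorescence read at 667 nm with its signal to noise.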 The conditions noted are these: higher = more signal.
The target of test [5] is Carbonic anhydrase 2 (Homo sapiens) (UniProt P00918). Nature of the test: compounds binding carbonic anhydrase 2 – biochemical, small-molecule microarray, Alexa647-labelled CAII, profiling panel (AID 1122). The note with it: CAII-A647 binding fluorescence, higher = more signal.
Test [6] in a line: COS7 lysate on small-molecule microarray, probe aHis, 635 nm (AID 1123).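 Further: z-score combines 667nm fluorescence intensity with signal-to-noise per printed compound spot.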 The note with it: COS7 cell lysate, fluorescence, higher = more signal.
Test [7] is described as follows: probe aLAP1 signal on lysate-treated microarray – cell lysate, small-molecule microarray, COS7 lysate, primary screen (AID 1124).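 Further: lysate comes from COS7 cells expressing LAP1 and is applied at 0.3 µg/mL; score merges spot fluorescence near 667 nm with signal-to-noise over triplicate slides.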 The note with it: probe aLAP1, fluorescence, higher = more signal.
Test [8] concerns Sam68 (KHDRBS1). The test is described as follows: compounds binding KHDRBS1 protein – biochemical, small-molecule microarray, 635 nm fluorescence, primary screen (AID 1125).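 Further: score merges 667 nm channel intensity with signal to noise over triplicate slides.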 The conditions noted are these: higher = more signal.
The subject of test [9] is Chordin-like protein 2 (CHRDL2). Nature of the test: compounds binding chordin-like 2 – biochemical, small-molecule microarray, 635 nm fluorescence, primary screen (AID 1126).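 Further: printed compound slides probed with Chrdl2 protein at 4 µg/mL for 1 h at 4 C; score merges 667 nm emission intensity with signal to noise over three replicate slides.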 The conditions noted are these: fluorescence 635 nm, higher = more signal.
Test [10] has as its target Concanavalin-A (Canavalia ensiformis) (UniProt P02866). Nature of the test: compounds binding concanavalin A lectin – biochemical, small-molecule microarray, Alexa647 label, 635 nm, artefact control for SMM control protein annotation, primary screen (AID 1127).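 Further: z combines 667 nm emission intensity with signal-to-noise across three replicate slides.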 The note with it: ConA-A647 binding fluorescence, higher = more signal.
The nature of test [11]: compounds binding Alexa647 anti-His antibody – biochemical, small-molecule microarray, 635 nm fluorescence, artefact control for SMM control protein annotation, primary screen (AID 1128).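 Further: score merges feature fluorescence with signal-to-noise for each printed compound spot.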 The conditions noted are these: higher = more signal.
Test [12] relates to Human papillomavirus type 1a E7 protein (residues 1-88). Nature of the test: HPV1a E7 small-molecule binders, primary screen, biochemical, small-molecule microarray, residues 1-88, 635 nm (AID 1129). The conditions noted are these: small-molecule microarray binding, fluorescence 635 nm; higher = more signal.
The target of test [13] is Focal adhesion kinase 1 (Homo sapiens) (UniProt Q05397). Nature of the test: PTK2 protein binding on printed compound slides – biochemical, small-molecule microarray, 635/667 nm fluorescence, BSA, DTT, primary screen (AID 1130).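 Further: composite of spot emission at 667 nm and signal to noise over triplicate slides.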 The conditions noted are these: 635 nm fluorescence, higher = more signal.
Test [14] has as its system Fibrinogen (Alexa647-labelled). The test is described as follows: Alexa647-fibrinogen binding to printed small molecules – biochemical, small-molecule microarray, 635/667 nm fluorescence, artefact control for SMM control-protein annotation, profiling panel (AID 1131).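 Further: z-score merges 667 nm fluorescence with per-spot signal-to-noise over triplicate slides.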 The note with it: fibrinogen-A647 binding fluorescence, higher = more signal.
The target of test [15] is Follistatin (Homo sapiens) (UniProt P19883). Nature of the test: FST protein binding to printed compounds – biochemical, small-molecule microarray, 635/667 nm fluorescence, primary screen (AID 1132). The note with it: 635 nm fluorescence, higher = more signal.
In test [16] the target is Fibroblast growth factor 2 (Homo sapiens) (UniProt P09038). The test is described as follows: basic fibroblast growth factor binding to printed compounds – biochemical, small-molecule microarray, 635/667 nm fluorescence, primary screen (AID 1133). The note with it: FGF2, fluorescence 635/667, higher = more signal.
Test [17] can be described thus: JC-1 mitochondrial potential readout, lung cancer cells – cell-based, A549, JC-1 fluorescence, basal, 24 h, 100 nL, profiling panel (AID 1138).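 Further: A549 lung adenocarcinoma cells under basal conditions with no added stimulus; test concentration not given here.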 The note with it: higher = more signal.
For test [18], the system named is Lefty1. The test is described as follows: Lefty1 protein binding to printed compounds – biochemical, small-molecule microarray, 635/667 nm fluorescence, primary screen (AID 1139). The conditions noted are these: fluorescence 635/667, higher = more signal.
The test system of test [19] is wheat germ agglutinin (Triticum aestivum), Alexa647-labelled. The test is described as follows: Alexa647-WGA lectin binding to printed small molecules – biochemical, small-molecule microarray, 635/667 nm fluorescence, artefact control for SMM control-protein annotation, profiling panel (AID 1140).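 Further: score merges 667 nm feature emission with signal to noise over triplicate slides.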 The conditions noted are these: WGA-A647 binding, 635 nm fluorescence, higher = more signal.

For test [20], the target named is Luciferin 4-monooxygenase (Photinus pyralis) (UniProt P08659). The test is described as follows: inhibition of purified Photinus pyralis luciferase – biochemical, luminescence, purified enzyme, 2006 set, primary screen (AID 1141).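 Further: cell-free assay with purified firefly luciferase at 100 ng per well in PBS; test concentration not given here.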 The conditions noted are these: purified firefly luciferase, SteadyGlo luminescence, 30 min; higher = more signal, called active from +8 up or from −8 down.

Calls of active or inactive are those of the source.

Follistatin (Homo sapiens), sequence (P19883 whole entry, looked up): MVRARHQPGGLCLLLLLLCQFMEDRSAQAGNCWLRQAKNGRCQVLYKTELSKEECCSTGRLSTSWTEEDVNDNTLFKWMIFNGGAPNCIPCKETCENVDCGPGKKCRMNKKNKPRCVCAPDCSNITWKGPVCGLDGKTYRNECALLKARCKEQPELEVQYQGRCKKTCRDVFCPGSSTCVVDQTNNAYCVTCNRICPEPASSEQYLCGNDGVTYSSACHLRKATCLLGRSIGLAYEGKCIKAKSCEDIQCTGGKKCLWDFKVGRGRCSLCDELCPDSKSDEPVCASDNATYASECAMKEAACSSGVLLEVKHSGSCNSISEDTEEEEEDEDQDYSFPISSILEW
Albumin (Bos taurus), sequence (P02769 whole entry, looked up): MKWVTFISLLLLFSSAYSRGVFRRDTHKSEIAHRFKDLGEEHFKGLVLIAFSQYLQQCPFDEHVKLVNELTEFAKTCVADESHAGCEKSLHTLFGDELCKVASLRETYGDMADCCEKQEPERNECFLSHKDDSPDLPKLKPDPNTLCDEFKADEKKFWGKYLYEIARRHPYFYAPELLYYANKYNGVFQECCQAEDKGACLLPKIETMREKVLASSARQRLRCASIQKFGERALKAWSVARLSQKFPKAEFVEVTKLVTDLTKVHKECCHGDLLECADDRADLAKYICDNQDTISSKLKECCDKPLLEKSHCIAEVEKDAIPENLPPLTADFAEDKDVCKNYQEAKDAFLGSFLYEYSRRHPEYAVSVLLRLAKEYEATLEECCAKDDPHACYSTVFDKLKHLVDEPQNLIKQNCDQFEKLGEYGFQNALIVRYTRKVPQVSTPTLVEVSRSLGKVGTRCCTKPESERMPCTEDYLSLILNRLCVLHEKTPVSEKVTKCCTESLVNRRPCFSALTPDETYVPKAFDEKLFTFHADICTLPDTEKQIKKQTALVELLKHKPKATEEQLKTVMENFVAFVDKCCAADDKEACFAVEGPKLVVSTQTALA
Luciferin 4-monooxygenase (Photinus pyralis), sequence (P08659 whole entry, looked up): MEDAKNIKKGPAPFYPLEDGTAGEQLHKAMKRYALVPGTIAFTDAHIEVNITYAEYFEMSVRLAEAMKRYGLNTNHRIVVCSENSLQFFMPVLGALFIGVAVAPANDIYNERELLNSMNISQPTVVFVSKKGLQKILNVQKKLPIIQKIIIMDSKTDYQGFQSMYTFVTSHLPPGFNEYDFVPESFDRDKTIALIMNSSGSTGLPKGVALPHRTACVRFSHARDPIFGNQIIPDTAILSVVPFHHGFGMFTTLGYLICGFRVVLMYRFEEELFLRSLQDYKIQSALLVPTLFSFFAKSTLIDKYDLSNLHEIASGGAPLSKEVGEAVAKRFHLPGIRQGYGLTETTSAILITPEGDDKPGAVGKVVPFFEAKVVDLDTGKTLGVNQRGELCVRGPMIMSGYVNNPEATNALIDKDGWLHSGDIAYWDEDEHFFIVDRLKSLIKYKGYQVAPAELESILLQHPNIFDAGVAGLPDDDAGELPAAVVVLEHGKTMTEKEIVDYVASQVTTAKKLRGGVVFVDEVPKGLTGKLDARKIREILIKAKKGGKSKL
Fibroblast growth factor 2 (Homo sapiens), sequence (P09038 whole entry, looked up): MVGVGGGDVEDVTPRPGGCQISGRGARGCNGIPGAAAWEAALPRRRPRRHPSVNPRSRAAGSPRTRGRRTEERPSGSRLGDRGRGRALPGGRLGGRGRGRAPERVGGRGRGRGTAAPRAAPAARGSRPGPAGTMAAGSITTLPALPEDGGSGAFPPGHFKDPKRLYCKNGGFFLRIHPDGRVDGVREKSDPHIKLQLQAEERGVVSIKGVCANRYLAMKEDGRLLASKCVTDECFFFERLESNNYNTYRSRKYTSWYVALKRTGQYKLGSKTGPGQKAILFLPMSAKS
Concanavalin-A (Canavalia ensiformis), sequence (P02866 whole entry, looked up): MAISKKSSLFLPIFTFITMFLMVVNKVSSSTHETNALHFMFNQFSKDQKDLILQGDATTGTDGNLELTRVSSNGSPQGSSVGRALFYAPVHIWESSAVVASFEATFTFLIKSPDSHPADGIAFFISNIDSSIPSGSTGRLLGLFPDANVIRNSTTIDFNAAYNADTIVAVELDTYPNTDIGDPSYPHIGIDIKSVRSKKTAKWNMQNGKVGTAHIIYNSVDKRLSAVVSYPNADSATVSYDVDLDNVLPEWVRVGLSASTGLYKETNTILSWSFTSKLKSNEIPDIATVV
Focal adhesion kinase 1 (Homo sapiens), sequence (Q05397 whole entry, looked up): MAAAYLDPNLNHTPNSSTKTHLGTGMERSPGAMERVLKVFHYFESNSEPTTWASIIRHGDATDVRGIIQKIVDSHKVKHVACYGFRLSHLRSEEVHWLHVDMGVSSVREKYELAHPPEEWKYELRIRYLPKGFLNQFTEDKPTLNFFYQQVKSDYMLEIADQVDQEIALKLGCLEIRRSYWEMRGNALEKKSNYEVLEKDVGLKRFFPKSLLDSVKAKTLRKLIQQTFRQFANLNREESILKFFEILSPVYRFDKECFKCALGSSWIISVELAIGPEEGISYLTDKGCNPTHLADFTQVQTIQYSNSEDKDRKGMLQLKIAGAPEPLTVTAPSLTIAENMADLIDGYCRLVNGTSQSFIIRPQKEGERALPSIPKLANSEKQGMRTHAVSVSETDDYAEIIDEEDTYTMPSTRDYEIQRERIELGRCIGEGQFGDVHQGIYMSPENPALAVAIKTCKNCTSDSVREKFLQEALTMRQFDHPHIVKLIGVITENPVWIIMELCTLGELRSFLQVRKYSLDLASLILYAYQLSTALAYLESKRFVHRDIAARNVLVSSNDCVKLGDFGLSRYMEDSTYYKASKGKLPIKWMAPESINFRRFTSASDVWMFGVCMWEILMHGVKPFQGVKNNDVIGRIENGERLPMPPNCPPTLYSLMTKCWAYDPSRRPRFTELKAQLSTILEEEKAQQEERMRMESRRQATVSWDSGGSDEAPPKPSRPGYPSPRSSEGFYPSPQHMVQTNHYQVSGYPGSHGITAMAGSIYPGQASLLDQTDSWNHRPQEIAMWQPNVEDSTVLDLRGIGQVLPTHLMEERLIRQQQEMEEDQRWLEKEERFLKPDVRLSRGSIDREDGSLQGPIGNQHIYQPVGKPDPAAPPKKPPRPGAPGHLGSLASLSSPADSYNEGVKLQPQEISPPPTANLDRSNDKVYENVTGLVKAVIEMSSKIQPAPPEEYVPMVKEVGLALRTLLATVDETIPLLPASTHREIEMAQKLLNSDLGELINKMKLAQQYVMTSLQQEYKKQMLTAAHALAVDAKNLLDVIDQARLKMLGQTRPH

For the compound `COCCOC(=O)N1C(=O)[C@@]2(c3cc(C#CC4=CCCCC4)ccc31)[C@H](c1ccc(O)cc1)N1[C@H](c3ccccc3)[C@H](c3ccccc3)OC(=O)[C@H]1[C@@H]2C(=O)N1CCN(c2ncccn2)CC1`, the composite z-score was -1.34 in test [1]; -0.345 in test [3]; -0.156 in test [4]; -0.391 in [5]; -0.147 in [6]; 0.601 in test [7]. The composite z-score is -0.535 in [8]; -1.21 in [9]; -0.217 in [10]; -0.849 in test [11]; -1.1 in test [12]; -0.415 in [13]. The composite z-score in [14] is -0.805; in test [15] it was -1.02; in test [16], -0.958; in test [18], -1.14; in [19], -0.649. In test [2], the composite Z-score is -0.551 (inactive). Besides, the z-score is 0.381 in test [17] and 1.18 (inactive) in [20].

On to `CCOC(=O)C1CCCCN1` (stereo not given), for which the composite z-score in test [1] is 0.351; in test [3], 0.77; in [4], 0.435; in [5], 0.175; in [6], 0.437; in [7], 0.471. Moreover, the composite z-score was 0.983 in test [8]; 0.47 in [9]; 0.562 in [10]; 0.313 in [11]; 0.859 in [12]; -0.0288 in test [13]. The composite z-score in test [14] worked out at 0.367; in test [15], 0.599; in [16] it was 0.522; in test [18] it was 0.589; in test [19], 0.109. For the same compound, the composite Z-score in test [2] was 0.104 (inactive). The z-score is -0.0223 in test [17] and 0.48 (inactive) in test [20].

With `COCCOC(=O)N1C(=O)[C@@]2(c3cc(C#CC4=CCCCC4)ccc31)[C@H](c1ccc(OCCO)cc1)N1[C@H](c3ccccc3)[C@H](c3ccccc3)OC(=O)[C@H]1[C@@H]2C(=O)NC[C@H](O)c1ccccc1`, the composite z-score in test [1] was -0.298; in [3], 0.164; in [4], 0.0629; in test [5], 0.326; in test [6] it was 1.22; in [7], 0.875. Moreover, the composite z-score in test [8] was determined as 1.31; in [9] it was 1.41; in test [10], 1.12; in test [11] it was 0.392; in test [12], 1.16; in [13], 0.499. The composite z-score is 0.295 in [14]; 1.48 in test [15]; 1.82 in [16]; 1.65 in test [18]; -0.127 in test [19]. Besides, the composite Z-score in test [2] is 0.193 (inactive). Moreover, the z-score in test [17] is -1.4; in [20], -2.06 (inactive).

Turning to `O=C1O[C@H](c2ccccc2)[C@H](c2ccccc2)N2[C@H]1[C@@H](C(=O)Nc1nc3ccccc3s1)[C@]1(C(=O)Nc3ccccc31)[C@H]2c1ccc(OCCO)cc1`, the composite z-score in [1] was 0.471; in test [3], 0.23; in test [4], -0.0895; in test [5], 0.546; in test [6] it was 0.823; in [7], 0.328. Also, the composite z-score in test [8] stood at 1.3; in test [9], 0.608; in test [10] it was 1.12; in test [11], 1.55; in test [12], 1.19; in test [13], 0.522. Further, the composite z-score in test [14] is 1.01; in test [15], 1.45; in test [16], 1.18; in [18], 1.2; in test [19], -0.0258. In addition, the composite Z-score in [2] was -0.393 (inactive). The z-score in test [17] was -2.15; in [20] it was -4.2 (inactive).

On to `COC(=O)C(CC#Cc1ccc2c(c1)[C@]1(C(=O)N2)[C@H](C(=O)N2CCN(c3ncccn3)CC2)[C@H]2C(=O)O[C@H](c3ccccc3)[C@H](c3ccccc3)N2[C@@H]1c1ccc(OCCO)cc1)C(=O)OC`, for which the composite z-score was 0.535 in test [1]; 0.207 in test [3]; -0.0821 in [4]; 0.259 in test [5]; 1.41 in test [6]; -0.192 in [7]. Besides, the composite z-score in [8] amounted to 1.3; in [9], 0.621; in test [10], 1.07; in test [11], 2.65; in test [12] it was 1.25; in test [13], 0.179. Also, the composite z-score in [14] was found to be 0.982; in test [15] it was 1.38; in test [16] it was 1.63; in test [18], 1.31; in test [19], 1.03. The composite Z-score in [2] is -0.425 (inactive). The z-score is -1.35 in test [17] and -1.22 (inactive) in test [20].
